# In PubChem BioAssay (EPA / NIEHS):
# Calls of active or inactive are those of the source. How the source made its calls: active means hit-call score of the fitted dose curve at least 0.9, where 1 is the maximum; inactive means score below 0.9.
# Test: ATG_NRF2_ARE_CIS: Attagene CIS-FACTORIAL HepG2 Assay for human Nuclear Factor Erythroid 2 Related Factor 2 (NFR2) response to Antioxidant Response Elements (ARE) (AID 2282992)
# Conditions: HepG2 Attagene ARE/NRF2 reporter, transcription factor activity; actives raise or lower the signal
# Procedure: ATG_CIS is a cell-based, multiplexed-readout assay that uses HepG2, a human liver cell line, with measurements taken at 24 hours after chemical dosing in a 24-well plate.ATG_NRF2_ARE_CIS is one of 52 assay component(s) measured or calculated from the ATG_CIS assay. It is designed to make measurements of mRNA induction, a form of inducible reporter, as detected with fluorescence intensity signals by Reverse transcription polymerase chain reaction (RT-PCR) and Capillary electrophoresis technology.Data from the assay component ATG_NRF2_ARE_CIS was analyzed into 1 assay endpoint. This assay endpoint, ATG_NRF2_ARE_CIS, was analyzed with bidirectional fitting relative to DMSO as the negative control and baseline of activity. Using a type of inducible reporter, measures of mRNA for gain or loss-of-signal activity can be used to understand the reporter gene at the transcription factor-level as they relate to the gene NFE2L2. Furthermore, this assay endpoint can be referred to as a primary readout, because this assay has produced multiple assay endpoints where this one serves a reporter gene function. To generalize the intended target to other relatable targets, this assay endpoint is annotated to the dna binding intended target family, where the subfamily is basic leucine zipper.
# Human liver HepG2 cells are transiently transfected with multiple reporter transcription units (MRTUs) in 6-well plates using FuGene 6 reagent (Roche; 3 ml FuGene/1 mg DNA). The MRTU constructs are regulated by a cis-regulating element (promoter). […] A major difference between the CIS and TRANS system is that in CIS activities of endogenous TFs are measured, whereas the TRANS assay evaluates changes in activities of exogenous, chimeric NR-Gal4 proteins. […] At the end of 24 hour incubation, total RNA was isolated using TriZol reagent (Invitrogen). The isolated RNA is then reverse-transcribed using oligo(dT) primer and Mo-MLV reverse transcriptase (Invitrogen) with DNAse I (Ambion) treatment for 30 min. The one-tenth of the produced cDNA was amplified by PCR using Taq DNA polymerase (Invitrogen) and two reporter sequence-specific primers. The PCR products were fluorescently labeled by primer extension with 6-arboxyfluorescein (6-FAM) 5'-labeled reporter sequence-specific primer (2 min at 95 C, 20 s at 68 C and 10 min at 72 C) and these products were digested with 5U of HpaI (New England Biolabs) for 2h at 37 C. The fragments were purified using Qiaquick PCR columns (Qiagen), analyzed on an ABI 3130xL genetic analyzer (Applied Biosystems) with peak positions identified by using a set of X-rhodamine (ROX)-labeled MapMarker1000 molecular weight standards (BioVentures). The raw capillary electrophoresis data was processed using Attagraph software (Attagene).
Compound,outcome,AC50
CC/C=C\CCOC(=O)CC,inactive,–
C/C=C(\C)C(=O)OCCc1ccccc1,inactive,–
CC1=CC[C@@]23C[C@@H]1C(C)(C)[C@@H]2CC[C@H]3C,–,100 µM (active)
NC1CCCCC1N (stereo not given),inactive,–
CCCC(=O)c1ccccc1,inactive,–
C=CCCCCCCCCCC,inactive,–
CCCCCCCCCC(=O)OC,inactive,–
CC(C)CC(C)CC(O)CC(C)C (stereo not given),–,100 µM (active)
CC1(C)O[C@@H]2[C@@H](CO[C@@]3(COS(N)(=O)=O)OC(C)(C)O[C@@H]23)O1,inactive,–
Oc1ccc2cc(SSc3ccc4cc(O)ccc4c3)ccc2c1,–,8.28 µM (active)
CC(C)(CO)[C@@H](O)C(=O)NCCC(=O)O,inactive,–
C=Cc1ccc(C(C)(C)C)cc1,inactive,–
CCCCCCCCSCCO,–,186 µM (active)
CCC(=O)OCCOc1ccccc1,inactive,–
O=C(O)COCC(=O)O,inactive,–
Nc1ccc2cc(S(=O)(=O)O)cc(O)c2c1N=Nc1ccccc1C(F)(F)F,inactive,–
COC(=O)c1ccc(OC)cc1,inactive,–
Cc1ccc(S(N)(=O)=O)cc1,inactive,–
Nc1ccn([C@H]2CS[C@@H](CO)O2)c(=O)n1,inactive,–
OCC#CCO,inactive,–

Compound,outcome,AC50
c1ccc(Oc2ccccc2)cc1,inactive,–
O=C1CCCC=CCCCCCCCCCC1,–,45.7 µM (active)
CC1=NN(c2ccc(S(=O)(=O)O)cc2)C(=O)C1,inactive,–
C=CCN(CC=C)CC=C,inactive,–
CCCCCCCCN1CCCC1=O,–,66.8 µM (active)
CCOc1ccc(N=Nc2ccc(C=Cc3ccc(N=Nc4ccc(OCC)cc4)cc3S(=O)(=O)O)c(S(=O)(=O)O)c2)cc1,inactive,–
CCOC(=O)C1OC1c1ccccc1 (stereo not given),inactive,–
ClC(c1ccccc1)(c1ccccc1)c1ccccc1,inactive,–
CCCCCCC(CO)CCCC (stereo not given),inactive,–
COCCOC(=O)c1ccccc1C(=O)OCCOC,inactive,–
O=[N+]([O-])c1ccc(O)cc1C(F)(F)F,–,52.8 µM (active)
C=C(C)C(=O)OCCOC1CC2CC1C1C=CCC21 (stereo not given),–,177 µM (active)
CCCCSCCCC,inactive,–
CCCC[P+](CCCC)(CCCC)CCCC,inactive,–
C=C(C#N)C(=O)OCC,inactive,–
CC1CC(O)CC(C)(C)C1 (stereo not given),inactive,–
O=C(O)CCCCCCCCC(=O)O,inactive,–
COC(C)(C)CC(C)=O,inactive,–
COCCOCCOCCO,inactive,–
CCCN(CCC)S(=O)(=O)c1ccc(C(=O)O)cc1,inactive,–
